This is a sample that favours compounds with a hit; in the whole collection about 4% have one here.
TRHR PAM – allosteric enhancers of human TRH receptor. TRHR cells, fluo-8 calcium fluorescence, EC20 TRH enhancement. actives 0.66% (n = 360,000). enhancement, % at 2 µM. P34981; in the data active = enhancement above about 30%; also: 0% is about no effect
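Enhancer read-out: after compound pinning and an initial kinetic agonist-mode read, an EC20 of TRH (10 nM final) was injected and fluo-8 calcium signal (Ex 480/Em 530) followed at 1 s/cycle for 100 cycles in TRHR-expressing cells.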
D1 ag – activates the human D1 dopamine receptor; activation, % at 2 µM; actives 1% (n = 360,000); HEK293 T-REx D1 cells, calcium flux, agonist mode; P21728; also: 0% is about no effect
Target sequence (P21728 whole entry, looked up): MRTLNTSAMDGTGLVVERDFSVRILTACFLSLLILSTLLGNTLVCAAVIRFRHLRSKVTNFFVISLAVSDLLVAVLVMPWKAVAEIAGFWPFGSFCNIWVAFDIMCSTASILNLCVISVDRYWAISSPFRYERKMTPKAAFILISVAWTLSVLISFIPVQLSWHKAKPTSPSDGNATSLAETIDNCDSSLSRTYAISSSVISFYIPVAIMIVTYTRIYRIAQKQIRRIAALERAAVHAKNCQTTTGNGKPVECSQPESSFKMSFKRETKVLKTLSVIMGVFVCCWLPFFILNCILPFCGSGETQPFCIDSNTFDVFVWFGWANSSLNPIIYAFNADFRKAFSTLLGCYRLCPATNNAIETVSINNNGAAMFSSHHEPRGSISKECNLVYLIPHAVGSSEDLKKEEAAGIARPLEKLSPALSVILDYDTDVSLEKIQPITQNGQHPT
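Inducible HEK293 T-REx D1 cells, force-coupled to calcium signalling, were plated at 4000 cells/well with tetracycline and held overnight at 30 C. After no-wash calcium dye loading, compound-evoked calcium rise over 180 s flagged agonists.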
D1 potentiator – human D1 dopamine receptor positive modulation; P21728; potentiation, % at 10 µM; HEK293 TREx D1 cells, calcium flux, dopamine EC20 potentiation; actives 0.036% (n = 360,000); in the data active = potentiation above about 30%; also: 0% is about no effect
D1 antagonist – antagonists of human D1 dopamine receptor; P21728; HEK293 TREx D1 cells, calcium flux, dopamine EC80; stronger effect = lower value; activity change, negative = inhibition, % at 10 µM; actives 3.2% (n = 360,000); in the data active = activity change below about -30%; also: % is scaled to controls: 0 for no effect and ±100 for the full control effect
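Calcium flux readout: force-coupled, inducible Hek293 Trex D1 line, cells induced overnight at 30 C with tetracycline, dye-loaded 30–90 min at RT. Antagonism scored against EC80 dopamine challenge given 180 s after compound.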
Glioma ERSR ind – ER stress response induction in glioma. U87-MG GRP78 promoter luciferase reporter, 16 h. Potency, µM, inactives show at the highest dose activation, actives largely listed as activators. actives 0.02% (n = 420,000); active = well fitted activation curve with a large enough effect; also: potency is read from the fitted curve at half-maximal effect; series mostly up to about 76 µM; % of control where 0% means no effect; nearly all actives have a fitted effect of over 35% in size
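ERSR induction read as luciferase luminescence (Bright-Glo, 10 min at room temperature) in stably transfected human U87-MG glioma cells exposed to compounds for 16 h, using GRP78 as sensor.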
TRHR ag – TRH receptor (human) agonism | P34981 | TRHR cells, calcium flux fluo-8, FDSS agonist mode | activation, % at 2 µM | actives 0.18% (n = 360,000); also: 0% is about no effect
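In this calcium-flux screen, cells bearing human TRHR are dye-loaded with fluo-8, baselined for 10 cycles, then exposed to library compounds; positive kinetic calcium responses during the agonist phase mark hits, with TRH as control.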
Numbers without * were called inactive; x = not tested or not shown; ! = not confirmed by another sample. Rule as the data show it, unless noted: active = activation above about 30%; inactive = the rest.

SMILES	TRHR PAM	D1 ag	D1 potentiator	D1 antagonist	Glioma ERSR ind	TRHR ag
CC(C)(C)C(=O)Cn1nc(Cl)nc1Cl	32*	5	-2	2	-7%	1
Cc1cnc(C(=O)OC(C)C(=O)NC2CCCc3ccccc32)cn1 (configuration not stated)	-5	1	-3	-5	2%	0
COc1ccc(Cl)cc1C(=O)NNC(=S)NC(=O)c1ccc(F)c(F)c1	-12	171*	-2	6	-6%	24
COC(=O)c1ccc(Cn2nnc3c(=O)[nH]c(C4CCCN(S(=O)(=O)c5ccccc5Cl)C4)nc32)cc1 (configuration not stated)	30*!	1	6	4	-2%	1
O=[N+]([O-])c1cccc(C2CC(c3ccccc3)=NN2c2ccccc2)c1 (configuration not stated)	2	5	-3	-1	0%	0
Cc1cc(C)c(-c2csc(NC(=O)C3=COCCO3)n2)c(C)c1	-8	12	-4	-30*	12%	-1
CC(NC(=O)c1ccccc1NC(=O)c1nsc2ccccc12)c1ccccc1 (configuration not stated)	-7	2	-2	-5	1%	0
CCCCCC(=O)N/N=C/c1cccs1	-4	-1	1	-47*	-1%	0
Cc1nn(C(C)C(=O)NCCc2ccccc2)c(=O)c2cc3occc3n12 (configuration not stated)	1	-1	-6	-4	-7%	-1
Cc1n[nH]c(C)c1CCCCOc1ccc([N+](=O)[O-])cc1	3	13	-7	-39*	-4%	0
CCOc1cc(NC(=S)NCC(C)C)c(OCC)cc1NC(=O)c1ccco1	-3	4	-6	-5	-2%	0
COc1ccc(Cc2nnc(N)s2)cc1OC	1	1	-9	3	-2%	0
CC(C)c1ccc(N(CC(=O)NCc2ccco2)C(=O)CCC(=O)Nc2ccccn2)cc1	39*	-3	-2	23	-6%	0
CCOc1ccc(Br)cc1-c1noc(-c2cccs2)n1	-4	18	1	14	1%	0
COc1ccccc1-c1ccc(SCC(=O)N2CCOCC2)nn1	-3	0	-4	-9	1%	0
CCOc1ccc(NC(=O)CCn2cnc3onc(-c4ccc(F)cc4)c3c2=O)cc1	-9	13	-1	-17	-3%	0
CC(OCCN(C)C)C(=O)C12CC3CC(CC(C3)C1)C2 (configuration not stated)	0	1	1	0	6%	1
CC(=O)Nc1ccc(C(=O)Nc2ccc3c(c2)OCO3)cc1	-6	3	-1	-31*	4%	0
O=C(Nc1ccc(SC(F)F)cc1)c1ccccc1F	4	2	-5	-8	-5%	0
COc1cc(OC)c2c(-c3ccccc3)cc(=O)oc2c1C(CCN1CCN(c2ccccc2)CC1)c1ccc(N(C)C)cc1 (configuration not stated)	4	4	-8	-32*	-5%	0
O=C(CSc1nnnn1-c1ccc2c(c1)OCO2)NCc1ccccc1	-4	3	-9	-18	0%	-1
CC(C)(C)n1nnnc1C(c1cccnc1)N1CCN(c2ccccc2)CC1 (configuration not stated)	3	2	-3	21	-3%	1
O=C(/C=C/c1ccccc1)CC(O)(c1ccccc1)C(F)(F)C(F)F (configuration not stated)	6	2	-9	22	11µM*	0
CCc1ccc(C(N)=S)cc1	-1	3	-1	-10	2%	-2
CC(=O)c1cccc(CN(C)CC2CCCN(CCc3ccccc3C)C2)c1 (configuration not stated)	-4	4	-9	-66*	-2%	0
SMILES	TRHR PAM	D1 ag	D1 potentiator	D1 antagonist	Glioma ERSR ind	TRHR ag
CCC1CCCCN1S(=O)(=O)c1ccc(NC(=O)c2nc(S(C)(=O)=O)ncc2Cl)cc1 (configuration not stated)	-6	1	-11	-34*	-19%	0
Cc1ccc(-n2ncc(C(=O)NCCN3CCCC3)c2C2CCN(C(=O)OC(C)(C)C)CC2)cc1	6	21	-6	-21	-2%	-2
COc1ccc2cc(C(=O)N3CCN(Cc4ccc5c(c4)OCO5)CC3)[nH]c2c1	-2	33*	-5	10	-1%	0
O=C1ON=C(c2ccccc2)/C1=C/c1cccnc1	2	1	-5	3	-4%	1
CC(C)(C)OC(=O)N1CCC(c2c(C(=O)O)cnn2-c2ccccc2Cl)CC1	12	3	-1	-6	-2%	1
Oc1ccc(Br)cc1/C=N/n1c(C2CCCCC2)n[nH]c1=S	3	37*	3	-8	-2%	-1
Cc1cc(O)c(C(C)C)cc1N=Nc1ccccc1C(=O)O	0	6	-4	-3	-1%	0
Cc1ccc(N(CC(=O)NC2CCCCC2)C(=O)CNC(=O)c2ccco2)c(C)c1	4	1	1	2	-3%	1
CC(C)(C)NC(=O)Cn1nnc(-c2ccc(OCc3c(F)cccc3Cl)cc2)n1	0	9	-6	-32*	-4%	1
COc1ccccc1NS(=O)(=O)c1cc2c(cc1Cl)NC(=O)CO2	-5	0	-3	-11	-5%	0
O=C1c2ccccc2S(=O)(=O)N1CC1CC(c2ccc(Cl)cc2)=NO1 (configuration not stated)	-1	7	-3	-34*	-5%	0
CCOc1cc(N2CCOCC2)c(OCC)cc1NC(=O)c1ccc(C)cc1	2	5	-6	-2	1%	0
CC(C)Nc1nc2c(S(=O)(=O)c3cccc(Cl)c3)nnn2c2ccsc12	-18	2	-8	-57*	-1%	1
CC(C)CCNC(=O)C1CCN(Cc2cccc(OCc3ccccc3)c2)CC1	-2	42*	-6	-27	2%	4
COC(=O)C1=C(C)NC(=O)C1(Nc1nccs1)C(F)(F)F (configuration not stated)	2	2	-1	1	-8%	0
O=C(c1ccc(F)cc1)C1CCN(C(=O)Nc2ccc(F)cc2)CC1	-3	6	-10	-30*	-5%	0
CCc1nn(CC(=O)N2CCN(c3cccc(C(F)(F)F)c3)CC2)c(=O)c2cccn12	8	24	-5	-41*	-6%	0
CN(C)CCN(C(=O)C1CCN(S(=O)(=O)c2cccs2)CC1)c1nc2ccc(F)cc2s1	1	5	-4	27	4%	0
CCOc1cc(/C=N/n2c(COc3ccccc3)n[nH]c2=S)ccc1O	6	102*	-4	0	-3%	0
Cc1ccc(CNc2ncnc3onc(C)c23)cc1	-4	21	-9	-18	-6%	-1

From PubChem
